Bioassay records (PubChem BioAssay)
HIV RNase H inh-1 – blocks HIV-1 RNase H cleavage of RNA/DNA duplex. P04585. RT-RNase H RNA/DNA duplex cleavage, fluorescence. inhibition, % at 10 µM. 65,000 tested, 1.9% active; in the data active means inhibition above about 50%
HIV RNase H inh-2 – confirmation of HIV-1 reverse transcriptase RNase H inhibitors. inhibition, % at 10 µM. AID 651. 1,000 tested, 39% active. shares compounds with HIV RNase H inh-1. Recombinant RT RNase H, fluorescent RNA/DNA duplex cleavage; in the data active means inhibition above about 48%
Large screens that a line does not name were inactive (follow-up assays come after a bar, where shown). This is one part of a sample in which hits are shown more often than they occur.

CNS(=O)(=O)c1cccc(C(=O)OCc2cc(Cl)cc3c2OCOC3)c1	none
CC(=O)c1cccc(NC(=O)CCS(=O)(=O)c2cccc3nonc23)c1	none
O=C(c1ccco1)N1CCN(C2CCCC2)CC1	none
OCCN1CCN(C(c2cccs2)c2ccc3cccnc3c2O)CC1 (centres undefined)	HIV RNase H inh-1 72 | HIV RNase H inh-2 inactive
CC(C)CCNC(=O)Cn1c(NCCC(C)C)nc2c1c(=O)n(C)c(=O)n2C	none
CCOc1cc(C2CC(=O)NC(SCC)=C2C#N)ccc1O (centres undefined)	none
Cc1cccc2cc(C#N)c(NCCNS(=O)(=O)c3ccc4c(c3)OCCO4)nc12	none
COCCn1c(-c2ccc(-c3ccccc3Cl)o2)nc2c1c(=O)[nH]c(=O)n2CC(C)C	HIV RNase H inh-1 73.0 | HIV RNase H inh-2 72.6
S=C(c1ccc(-c2ccc(Cl)c(Cl)c2)o1)N1CCOCC1	HIV RNase H inh-1 66 | HIV RNase H inh-2 inactive
CC12CCC(c3c(C(=O)Nc4nccs4)nn(-c4ccccc4)c31)C2(C)C (centres undefined)	none
CC(NC(=O)Nc1nnc(C(F)(F)F)s1)N1C(=O)C2C3C=CC(C3)C2C1=O (centres undefined)	none
Cc1nn2c(-c3cccc(NC(=O)CN4CCOCC4)c3)nnc2c2ccccc12	none
CC(CC(=O)NCc1ccccc1)C1CCCO1 (centres undefined)	none
Nc1sc2c(c1C(=O)NC1CCS(=O)(=O)C1)CCC2 (centres undefined)	HIV RNase H inh-1 66 | HIV RNase H inh-2 74
CN1CCN(C2=C(Cl)C(=O)N(c3ccc(Cl)c(Cl)c3)C2=O)CC1	HIV RNase H inh-1 96 | HIV RNase H inh-2 74
COc1ccc(N2C(=O)c3ccc(NC(C)=O)cc3C2=O)cc1	none
COCCn1c(-c2ccc(Cl)cc2)cnc1SCC(=O)NCc1cccs1	none
COc1ccc(-c2nn3c(-c4ccncc4)nnc3s2)cc1OC	none
O=C(O)C1C2C=CC(O2)C1C(=O)Nc1ccc(S(=O)(=O)N2CCc3ccccc32)cc1 (centres undefined)	none
CCOC(=O)c1ccccc1NC(=O)CSc1nc2ccccc2o1	none
CCCN(CCC)S(=O)(=O)c1ccc(C(=O)Nc2nnc(-c3cc(OC)cc(OC)c3)o2)cc1	HIV RNase H inh-1 53.4 | HIV RNase H inh-2 inactive
CCOC(=O)c1c(NC(=O)c2nn(CC)cc2Br)sc2c1CCCCC2	HIV RNase H inh-1 88.5 | HIV RNase H inh-2 inactive
COc1ccc(S(=O)(=O)N2CCOCC2)c(Cl)c1Cl	none
O=C(c1cccc(S(=O)(=O)N2CCCC2)c1)c1nnc(-c2ccncc2)o1	none
Cc1cnc(C(=O)Nc2ccc(F)c(F)c2)cn1	HIV RNase H inh-1 50.8 | HIV RNase H inh-2 inactive
COc1cccc(OCc2nc3c4cnn(-c5ccccc5)c4ncn3n2)c1	none
COc1ccc(OC)c(NC(=O)c2cc(-c3ccc(C)cc3O)n[nH]2)c1	HIV RNase H inh-1 76 | HIV RNase H inh-2 inactive
CCCCCn1c(=O)c(C(=O)NCc2ccncc2)c(O)c2ccccc21	HIV RNase H inh-1 83 | HIV RNase H inh-2 57
CCOc1ccc2oc(-c3ccccc3)c(C(=O)N3CCN(CCO)CC3)c2c1	none
CC(C)c1nnc(NC(=O)c2c(O)c3cccc4c3n(c2=O)CC4)s1	none
CCc1c(C)sc(NC(=O)c2cc(C)no2)c1C#N	HIV RNase H inh-1 60 | HIV RNase H inh-2 inactive
CCn1c(SCC(=O)Nc2ccc(N(C)C)cc2)nnc1-c1cccc(C)c1	none
CCOC(=O)N(c1ccccc1)P1(=S)OCCO1	HIV RNase H inh-1 88.4 | HIV RNase H inh-2 57.5
O=C(NC1CCCc2ccccc21)C1CCN(C(=O)c2sccc2-n2cccc2)CC1 (centres undefined)	none
COc1ccccc1NC(=O)N(Cc1ccccc1)C1=NCC(C)S1 (centres undefined)	none
O=C(CN1CCN(C(=O)c2c(F)cccc2F)CC1)Nc1ccccc1F	none
O=C(NC1CCCC1)c1ccc2nc[nH]c2c1	none
N#Cc1nc(-c2ccco2)oc1NCCCn1ccnc1	none
CN1CC(=O)NC1=NC(=O)C12CC3CC(CC(C3)C1)C2	none
O=C(CN(Cc1ccc2c(c1)OCO2)C(=O)c1cnsn1)NC1CCCC1	none
COc1ccc(NC(=O)c2cc3n(n2)C(C(F)(F)F)CC(c2ccco2)N3)cc1 (centres undefined)	none
Cc1ccc2cc(CCNC(=O)c3ccc(Br)o3)c(=O)[nH]c2c1	none
[N-]=[N+]=CC(=O)c1ccnc(C(=O)C=[N+]=[N-])c1	none
O=C(c1ccc(-c2cccc(C(F)(F)F)c2)o1)N1CCOCC1	none
COc1ccccc1-n1c(SCC(=O)NC2CCCCC2)nc2c(c1=O)SCC2	none
COc1ccc(OC)c(NC(=O)CS(=O)(=O)c2ccccc2)c1	none
c1ccc(-c2ccccc2-n2cnnn2)cc1	none
Cc1c(C(=O)N2CCCCC2)sc(N)c1C#N	none
CCN(CC)S(=O)(=O)c1ccc(NC2CCCc3ccccc32)nc1 (centres undefined)	none
CC(NS(=O)(=O)c1ccccc1)C(c1cccs1)N1CCN(C)CC1 (centres undefined)	none
COC(=O)CSc1nc(C)c(Oc2ccccc2)c(=O)[nH]1	none
CCN(C(=O)CSc1nc2cc(C(=O)OC)ccc2c(=O)n1Cc1ccco1)c1cccc(C)c1	none
Cn1c(=O)c2cn(Cc3ccc(Cl)cc3)cc2n(C)c1=O	none
CC(C)(C)C1CCc2c(sc3c2C(=O)NC(c2ccco2)N3)C1 (centres undefined)	none
COC(=O)Cc1cc(=O)[nH]c(/N=C(\N)Nc2ccc(C)cc2C)n1	none
COC(=O)C1C(c2ccccc2)C(C(=O)N2CCOCC2)C1c1ccccc1 (centres undefined)	none
CCOC(=O)c1c(NC(=O)c2ccc(-n3cnnn3)cc2)sc2c1CCCC2	HIV RNase H inh-1 85.7 | HIV RNase H inh-2 96.4
CC(C)Sc1nc(-c2cccs2)nc2c1c(=O)n(C)c(=O)n2C	HIV RNase H inh-1 74 | HIV RNase H inh-2 90
COc1ccc(C(=O)n2nc(-c3ccccc3)nc2N)cc1OC	none
C=CCSc1nc2c(c(=O)[nH]c(=O)n2C)n1CC	HIV RNase H inh-1 69.2 | HIV RNase H inh-2 75.2
CC(=O)Oc1ccc(C(c2ccc(OC(C)=O)cc2)c2ccccn2)cc1	none
Cc1ccc(CCNC(=O)C2CCCN(c3nc4ccccc4o3)C2)cc1 (centres undefined)	none
COCCCn1cnc2c(c1=O)c1nc3ccccc3nc1n2CCc1ccccc1	none
O=C(CCCn1c(=O)[nH]c2cc(Cl)ccc2c1=O)NCCCN1CCCC1=O	none
CN(C)c1ccc2c(c1)N=C(c1ccco1)OP2(=S)N1CCOCC1 (centres undefined)	HIV RNase H inh-1 89 | HIV RNase H inh-2 68
CCn1c(N)c(C(=O)NC2CCCCC2)sc1=S	none
COc1ccc(-c2nc(CS(=O)(=O)CC(=O)NCCc3cc(OC)ccc3OC)c(C)o2)cc1	none
N#CC1=C(N)SC(N)=C(C#N)C1CCC1CCCCC1	HIV RNase H inh-1 80.3 | HIV RNase H inh-2 inconclusive
Cc1ccc(Cl)cc1NC(=O)Cn1cc2c(n1)CCCC2	none
COc1cccc(OC)c1-c1nn2c(-c3cc(-c4ccccc4)n[nH]3)nnc2s1	HIV RNase H inh-1 89.1 | HIV RNase H inh-2 65.7
COCCN1C(=O)c2oc3cc(C)c(C)cc3c(=O)c2C1c1cccc(O)c1 (centres undefined)	none
CCOC(=O)C(CC)Sc1nc(-c2ccc(OC)cc2)nc2c1c(=O)n(C)c(=O)n2C (centres undefined)	none
CC1(c2ccc(Cl)cc2Cl)OCC(Cn2ccnc2)O1 (centres undefined)	none
O=C(NCCCN1CCN(c2ccccc2F)CC1)Nc1ccc(F)cc1	none
COC(=O)c1ccccc1S(=O)(=O)N(Cc1cc2cc3c(cc2[nH]c1=O)OCO3)C1CCCCC1	HIV RNase H inh-1 53 | HIV RNase H inh-2 52
Cc1cc(C(=O)Nc2cccnc2)no1	none
CCOC(=O)c1c(C)[nH]c(C(=O)CSc2nnc(CC(C)c3ccccc3)o2)c1C (centres undefined)	HIV RNase H inh-1 72 | HIV RNase H inh-2 inconclusive
COc1ccc2c(=O)c3c(=O)n(Cc4ccco4)c(C4CCCCC4)nc3oc2c1	none
Nc1nnc(CCC2CCCCC2)s1	none
CC(C)N(O)C(=O)NC(C)(C)C	none
Cc1cc(C)cc(N(CC(=O)N2CCc3ccccc32)S(=O)(=O)c2c(C)noc2C)c1	none
Cc1cc(=O)cc(C)n1-c1ccccc1N1CCOCC1	none
CCCCN(C)CCCNC(=O)Cn1c(=O)sc2ccccc21	none
